Potency, activity change, negative = inhibition and outcome data for nine compounds are collected here from PubChem BioAssay (NCATS).

In experiment [1] the target is Cytochrome P450 1A2 (Homo sapiens) (UniProt P05177). Nature of the experiment: p450-cyp1a2 (AID 410; calls by dose curve; note: potency is the fitted concentration of half-maximal effect). The gist of the method: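 20nM CYP1A2 with 100uM Luciferin-ME (at Km) in 100mM KPO4; compound preincubated 10 min, NADPH regeneration added, 60 min at room temperature. Luciferin quantified by luminescence after detection reagent; normalized to 57 uM furafylline.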

Experiment [2] in a line: NFAT Signaling Pathway (AID 444; active = well fitted curve in either direction with a large enough effect, not every such curve was filed as active;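 note: carbachol stimulus at about its EC50 of 1 µM final; % is set by controls: 0 for no effect and ±100 for the full control effect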). Conditions: Jurkat NFAT-bla M1, carbachol, beta-lactamase ratio, 5 h; at 17.2 µM (top of the series) unless noted. The gist of the method:
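Jurkat cells with NFAT-driven β-lactamase reporter and co-expressed M1 receptor, stimulated with carbachol (final 1 uM, ~EC50), compound titration, 5 h at 37 °C. CCF4 loaded 1 h at RT; 460/530 nm ratio gave %activity and AC50.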

The nature of experiment [3]: Stat Signaling Pathway (AID 446; active = well fitted curve in either direction with a large enough effect, not every such curve was filed as active;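 note: ME-180 cervical cancer cells given 40 pM IL-6 alongside compound; SIE-controlled beta-lactamase reporter measured as 460/530 nm FRET emission ratio; % is set by controls: 0 for no effect and ±100 for the full control effect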). The gist of the method: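 Reporter line: ME-180 cervical carcinoma, SIE-beta-lactamase. Treatment: compound with 40 pM IL-6, 5 hrs, 37 C, in low-serum OPTI-MEM with 10 mM HEPES pH 7.3. Detection: 460/530 nm fluorescence.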
For experiment [4], the target named is Glucocorticoid receptor (Homo sapiens) (UniProt P04150). Put plainly: GR-GFP Redistribution (AID 450;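 active = compounds whose dose series gives a full or clear partial fitted curve of increased nuclear translocation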; note: potency is the fitted concentration of half-maximal effect). Conditions: U2OS GR-GFP nuclear translocation, laser cytometry, 2 h.
The target is the same in experiment [5]. Put plainly: GR-EFC Redistribution (AID 451; calls by dose curve; note: potency is the fitted concentration of half-maximal effect). As to conditions: CHO-K1 GR-EFC translocation, beta-gal luminescence, 2 h. Put shortly:
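CHO-K1 cells expressing nuclear EA and GR-ED fragments of b-gal; compounds titrated up to 46 uM final, 2 h at 37 C. GR nuclear translocation read as complemented b-gal luminescence after 1 h RT detection.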

The target of experiment [6] is Mitogen-activated protein kinase 10 (Mus musculus) (UniProt Q61831). Put plainly: JNK3 AlphaScreen Assay (AID 530; active = well fitted curve in either direction with a large enough effect, not every such curve was filed as active;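 note: kinase came from lysate of stimulated human HepG2 cells; signal reports phosphorylation of biotinylated GST-cJun 1-79 at Ser73 with 10 µM ATP; % is set by controls: 0 for no effect and ±100 for the full control effect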). Put shortly:
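Pre-activated (IL-1β/TNFα) JNK3 in HepG2 lysates phosphorylates biotin-GST-cJun(1-79), 10 uM ATP; anti-phospho-cJun(Ser73) AlphaScreen read at room temperature, pH 7.6 Tris buffer. Compounds pre-incubated 15 min as titrations.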
For orientation: In Alpha technology, singlet oxygen from a donor bead excites a nearby acceptor bead.

Experiment [7] concerns the target 3',5'-cyclic-AMP phosphodiesterase 4B (Homo sapiens) (UniProt Q07343). Put plainly: qHTS Assay for Inhibitors of PDE-IV (AID 607; active = well fitted activation curve with a large enough effect in the main read-out, with a control signal flat, not every such curve was filed as active; note: % of control where 0% means no effect). Put shortly: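 Cell-based read-out of cAMP via a modified cyclic nucleotide-gated channel and membrane potential dye (535/590 nm) in HEK293 cells expressing PDE4 endogenously. Compounds tested up to 22.9 uM final; 100 uM RO 20-1724 reference.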
Background: In qHTS, concentration-response curves come from the screen itself.

Experiment [8] has as its target Luciferin 4-monooxygenase (Photinus pyralis) (UniProt P08659). Nature of the experiment: Biochemical firefly luciferase enzyme assay for NPC (AID 624030).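 Note: purified P. pyralis luciferase at 10 nM with luciferin and ATP substrate; 0% = DMSO and -100% = full luciferase inhibition by PTC124 control; nearly all actives have a fitted effect of over 70% in size.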 The gist of the method:
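Purified P. pyralis luciferase at 10 nM in 50 mM Tris Acetate (final), luminescence read within 5 minutes of enzyme addition to compounds. Activity normalised to PTC124 versus DMSO; concentration-response curves classed by r2, magnitude and activity.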

The nature of experiment [9]: S16 Schwann cell viability assay (CellTiter-Glo assay) (AID 624031).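 Note: native untransfected S16 rat Schwann cells; cellular ATP luminescence as a viability measure; plate controls were DMSO-treated cells for no effect and cell-free wells for full effect; nearly all actives have a fitted effect of over 70% in size.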 Put shortly: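 Concentration-effect curves come from CellTiter-Glo luminescence of S16 rat Schwann cells after 24 h compound exposure. Each reading was normalized to DMSO wells (0%) and wells without cells, and curves were ranked by r2 and response magnitude.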
In general terms: Cellular ATP, detected with luciferase, serves as a proxy for viable cell number.

Experiment [10] is described as follows: S16 Schwann cell PMP22 intronic element firefly luciferase assay (AID 624032).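 For activity change, negative = inhibition: plate controls were DMSO for no effect and PTC124 positive control mean for full effect.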 Note: nearly all actives have a fitted effect of over 30% in size. Note: potency is the fitted concentration of half-maximal effect. Put shortly:
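Rat S16 Schwann cells stably carrying firefly luciferase driven by a PMP22 intronic element, in 10% FBS, treated 24 h at 37 C. ONE-Glo luminescence normalized to PTC124 control and DMSO (0%); curves classed by r2, magnitude and activity.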

Experiment [11] addresses Cytochrome P450 3A4 (Homo sapiens) (UniProt P08684). Put plainly: qHTS Assay for Inhibitors and Substrates of Cytochrome P450 3A4 (AID 884). Note: % is set by controls: 0 for no effect and ±100 for the full control effect; nearly all actives have a fitted effect of over 50% in size. The gist of the method:
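20 nM human CYP3A4 with 25 uM Luciferin-PPXE (at KM) in 200 mM KPO4, preincubated 10 min with compound; NADPH regeneration started a 60 min RT reaction. Luciferin detected by luminescence, normalized to 57 uM ketoconazole as full inhibition.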

The next experiment relates to 7G8. Put plainly: qHTS profiling for inhibitors of Plasmodium falciparum proliferation (AID 504749). Note: nearly all actives have a fitted effect of over 60% in size. Note: potency is the fitted concentration of half-maximal effect. As to conditions: P. falciparum in erythrocytes, SYBR Green DNA, 72 h; series mostly up to 12.8 µM. The gist of the method: (§1)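 P. falciparum-infected erythrocytes (0.3% parasitemia, 2.5% hematocrit) incubated with compound 72 h at 37 C, 5% CO2. Parasite DNA detected by SYBR Green after lysis, overnight at room temperature; normalised to 0.29 uM artemisinin and DMSO.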

The subject of another experiment is CP215. The description is as above. As to conditions: P. falciparum in erythrocytes, SYBR Green DNA, 72 h; series mostly up to 12.8 µM. Put shortly:
as §1

The subject of another experiment is DFO2036. Described as above. Conditions: P. falciparum in erythrocytes, SYBR Green DNA, 72 h; series mostly up to 12.8 µM. The gist of the method: as §1
In a further experiment the test system is DIV14. The experiment is described as above. Conditions: P. falciparum in erythrocytes, SYBR Green DNA, 72 h; series mostly up to 12.8 µM. Put shortly:
as §1

A further experiment relates to GB4. The experiment is described as above. Conditions: P. falciparum in erythrocytes, SYBR Green DNA, 72 h; series mostly up to 12.8 µM. The gist of the method: as §1
The subject of the next experiment is W2. Described as above. Conditions: P. falciparum in erythrocytes, SYBR Green DNA, 72 h; series mostly up to 12.8 µM. Put shortly:
as §1

Experiment [12] has as its target Cytochrome P450 3A4 (Homo sapiens) (UniProt P08684). Put plainly: qHTS Assay for Activators of Cytochrome P450 3A4 (AID 885). Note: nearly all actives have a fitted effect of over 65% in size. The gist of the method: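 Signal was normalized against complete inhibition by 57 uM ketoconazole. The reaction used 20nM CYP3A4 with 25uM Luciferin-PPXE, 10-min compound preincubation and a 60-min NADPH-supported step at RT.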
The target in experiment [13] is DNA dC->dU-editing enzyme APOBEC-3G (Homo sapiens) (UniProt Q9HC16). Put plainly: qHTS for inhibitors of Vif-A3G interactions: Validation (AID 588379). Note: 0% is about no effect. Put shortly: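 HeLa cells stably expressing Vif and A3G-eYFP, 700 cells/well, incubated overnight at 37 deg C, then exposed to compound overnight at 37 deg C. Inhibition of Vif-mediated degradation read as increased yellow fluorescence (Ex 488/Em 500-530) by laser-scanning cytometry.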

Several values for one entry are separate records, joined by “and”; a condition that tells them apart may be missing. Equal entries are not always repeated. Records with an inconclusive call do not appear. Some compounds were tested as several samples or in several runs, with calls that do not always agree. Activity calls are given as the source filed them. Unless noted, calls come from the whole dose curve; as a rule, active = well fitted curve in the direction sought with a large enough effect; inconclusive = small, poorly fitted or top-dose-only effect, or another doubt; inactive = no such curve, though single readings can be large; an effect the other way counts as inactive or inconclusive. A value given as a limit tells only on which side of the number the result lay.

Sequence of Cytochrome P450 3A4 (Homo sapiens) (P08684 whole entry, looked up): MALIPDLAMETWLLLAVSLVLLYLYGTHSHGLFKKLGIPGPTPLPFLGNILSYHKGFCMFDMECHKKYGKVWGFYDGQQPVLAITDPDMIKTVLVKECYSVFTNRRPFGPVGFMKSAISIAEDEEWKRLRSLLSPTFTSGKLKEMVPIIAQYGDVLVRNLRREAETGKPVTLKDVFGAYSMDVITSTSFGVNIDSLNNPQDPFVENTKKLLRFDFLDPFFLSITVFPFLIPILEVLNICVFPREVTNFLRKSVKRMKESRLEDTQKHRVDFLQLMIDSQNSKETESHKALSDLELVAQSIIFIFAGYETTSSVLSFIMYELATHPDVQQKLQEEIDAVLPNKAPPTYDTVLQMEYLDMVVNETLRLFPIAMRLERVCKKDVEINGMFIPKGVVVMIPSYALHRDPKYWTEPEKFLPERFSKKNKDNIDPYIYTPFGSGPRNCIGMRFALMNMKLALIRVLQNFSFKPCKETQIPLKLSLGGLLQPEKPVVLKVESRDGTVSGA
Sequence of Glucocorticoid receptor (Homo sapiens) (P04150 whole entry, looked up): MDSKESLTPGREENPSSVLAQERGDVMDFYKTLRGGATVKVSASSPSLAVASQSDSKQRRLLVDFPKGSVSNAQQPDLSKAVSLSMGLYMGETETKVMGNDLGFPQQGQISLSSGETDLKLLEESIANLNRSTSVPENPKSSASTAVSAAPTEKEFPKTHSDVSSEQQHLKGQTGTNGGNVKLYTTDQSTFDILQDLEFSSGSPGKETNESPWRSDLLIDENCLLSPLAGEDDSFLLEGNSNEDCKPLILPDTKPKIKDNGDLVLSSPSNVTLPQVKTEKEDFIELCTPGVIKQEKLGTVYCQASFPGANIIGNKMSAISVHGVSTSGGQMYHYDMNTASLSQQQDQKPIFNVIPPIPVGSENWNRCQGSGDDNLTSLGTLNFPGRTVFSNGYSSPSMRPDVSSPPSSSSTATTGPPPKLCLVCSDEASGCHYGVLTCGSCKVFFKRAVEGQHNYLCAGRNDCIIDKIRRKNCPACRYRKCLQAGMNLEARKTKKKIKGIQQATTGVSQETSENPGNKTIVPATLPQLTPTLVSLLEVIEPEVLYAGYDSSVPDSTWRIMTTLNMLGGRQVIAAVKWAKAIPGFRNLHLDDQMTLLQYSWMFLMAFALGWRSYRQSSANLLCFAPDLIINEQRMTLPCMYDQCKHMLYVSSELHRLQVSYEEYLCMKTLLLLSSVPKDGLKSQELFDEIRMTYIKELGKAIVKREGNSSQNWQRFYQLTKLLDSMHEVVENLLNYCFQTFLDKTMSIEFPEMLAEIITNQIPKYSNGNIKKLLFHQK
Sequence of Luciferin 4-monooxygenase (Photinus pyralis) (P08659 whole entry, looked up): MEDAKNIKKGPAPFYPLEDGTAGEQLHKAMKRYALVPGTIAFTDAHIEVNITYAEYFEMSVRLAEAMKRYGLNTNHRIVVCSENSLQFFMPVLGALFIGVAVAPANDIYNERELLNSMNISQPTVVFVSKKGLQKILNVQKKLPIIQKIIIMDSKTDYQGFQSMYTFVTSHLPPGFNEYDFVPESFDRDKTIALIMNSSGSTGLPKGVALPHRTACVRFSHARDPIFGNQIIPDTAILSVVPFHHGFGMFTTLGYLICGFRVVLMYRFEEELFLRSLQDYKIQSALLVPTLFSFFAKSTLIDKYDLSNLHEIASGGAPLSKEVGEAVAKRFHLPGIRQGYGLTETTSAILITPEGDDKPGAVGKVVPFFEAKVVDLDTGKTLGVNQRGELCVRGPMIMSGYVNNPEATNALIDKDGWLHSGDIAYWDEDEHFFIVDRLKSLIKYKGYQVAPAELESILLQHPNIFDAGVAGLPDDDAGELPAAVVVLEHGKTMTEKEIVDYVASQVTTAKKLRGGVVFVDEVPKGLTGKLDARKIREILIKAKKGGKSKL
Sequence of Cytochrome P450 1A2 (Homo sapiens) (P05177 whole entry, looked up): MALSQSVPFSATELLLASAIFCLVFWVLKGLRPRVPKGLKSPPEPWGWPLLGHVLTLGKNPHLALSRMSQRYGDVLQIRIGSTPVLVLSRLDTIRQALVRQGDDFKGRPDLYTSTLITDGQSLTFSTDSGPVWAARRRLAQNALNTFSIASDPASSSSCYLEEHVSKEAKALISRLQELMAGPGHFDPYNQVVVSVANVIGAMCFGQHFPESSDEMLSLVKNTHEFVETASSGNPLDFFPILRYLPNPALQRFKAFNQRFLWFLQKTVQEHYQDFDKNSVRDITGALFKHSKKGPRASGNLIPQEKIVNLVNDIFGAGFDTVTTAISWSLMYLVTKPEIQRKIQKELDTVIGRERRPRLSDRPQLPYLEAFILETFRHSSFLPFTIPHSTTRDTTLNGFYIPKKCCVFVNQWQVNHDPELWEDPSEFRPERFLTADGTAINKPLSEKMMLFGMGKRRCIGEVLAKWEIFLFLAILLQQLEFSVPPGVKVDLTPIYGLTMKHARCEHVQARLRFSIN
Sequence of 3',5'-cyclic-AMP phosphodiesterase 4B (Homo sapiens) (Q07343 whole entry, looked up): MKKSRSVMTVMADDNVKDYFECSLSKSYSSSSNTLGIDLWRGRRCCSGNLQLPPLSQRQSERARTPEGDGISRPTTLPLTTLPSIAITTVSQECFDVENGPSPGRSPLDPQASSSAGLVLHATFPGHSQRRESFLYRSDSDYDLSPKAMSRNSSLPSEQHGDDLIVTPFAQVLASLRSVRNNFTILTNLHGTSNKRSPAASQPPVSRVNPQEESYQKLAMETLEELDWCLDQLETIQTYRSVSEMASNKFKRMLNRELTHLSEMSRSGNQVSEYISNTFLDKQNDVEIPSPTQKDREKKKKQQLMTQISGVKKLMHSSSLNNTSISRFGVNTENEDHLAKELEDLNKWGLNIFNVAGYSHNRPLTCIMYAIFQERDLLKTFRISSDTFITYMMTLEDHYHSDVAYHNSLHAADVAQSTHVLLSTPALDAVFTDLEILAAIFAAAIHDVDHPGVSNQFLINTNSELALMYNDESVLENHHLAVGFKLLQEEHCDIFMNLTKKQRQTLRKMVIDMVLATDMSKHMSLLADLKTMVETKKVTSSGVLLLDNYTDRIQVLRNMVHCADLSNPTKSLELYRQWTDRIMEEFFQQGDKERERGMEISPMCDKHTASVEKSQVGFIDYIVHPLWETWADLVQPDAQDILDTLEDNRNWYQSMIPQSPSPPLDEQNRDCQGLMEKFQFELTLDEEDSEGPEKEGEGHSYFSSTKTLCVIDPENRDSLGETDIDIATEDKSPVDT
Sequence of DNA dC->dU-editing enzyme APOBEC-3G (Homo sapiens) (Q9HC16 whole entry, looked up): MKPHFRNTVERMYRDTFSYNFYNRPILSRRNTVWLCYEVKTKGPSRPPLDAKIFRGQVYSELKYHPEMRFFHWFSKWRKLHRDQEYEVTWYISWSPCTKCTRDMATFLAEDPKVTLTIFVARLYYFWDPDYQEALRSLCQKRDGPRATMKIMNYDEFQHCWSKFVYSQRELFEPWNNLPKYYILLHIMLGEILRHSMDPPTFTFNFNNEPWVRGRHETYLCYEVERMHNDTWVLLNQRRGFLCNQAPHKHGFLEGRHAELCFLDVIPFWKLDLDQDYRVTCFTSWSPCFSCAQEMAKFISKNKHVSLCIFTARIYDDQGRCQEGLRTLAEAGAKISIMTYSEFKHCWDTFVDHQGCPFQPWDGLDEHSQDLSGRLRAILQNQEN

Regarding `O=C(O)[C@@H]1[C@@H]2C[C@H]3c4[nH]c5ccccc5c4CCN3C[C@@H]2CC[C@@H]1O`, the Potency was 12.6 µM (active) and inactive in experiment [1]; > 20.6 µM (inactive) and > 46 µM (inactive) in [4]; > 20.6 µM (inactive) and > 46 µM (inactive) in experiment [5]. Also, the activity change, negative = inhibition in experiment [2] is -27% (inactive). The compound was classed as inactive in [3], in experiment [7] and in experiment [9]. For the same compound, the Potency entry in experiment [6], in experiment [8] and in [10] was “inactive” throughout.

Turning to `O=C1OC(CO)C(O)C(O)C1O` (configuration not stated), the Potency result (in experiment [11]; in [10]; in the experiment on 7G8; in the experiment with CP215; in the experiment on DFO2036; in the experiment with DIV14) was “inactive” each time. Further, the Potency result in the experiment on GB4 and in the experiment with W2 was “inactive” in each case. The call in experiment [9] was inactive.

As for `CC(=O)OC1CCC2C3CCc4cc(O)ccc4C3CCC12C` (configuration not stated), the Potency entry (in experiment [8]; in experiment [10]; in the experiment on CP215; with DIV14; in the experiment on GB4) was “inactive” each time. Also, the compound was called inactive in experiment [9].

On to `OCC1OC([S-])[C@H](O)C(O)C1O.[Au+]` (some centres not stated), for which the Potency result (in [11]; in experiment [10]; with CP215; in the experiment with DFO2036; in the experiment with DIV14; in the experiment with GB4) was “inactive” in each case. For the same compound, the compound was called inactive in experiment [9].

With `NC(C(=O)O)[C@@H]1CC(Cl)=NO1` (some centres not stated), the Potency entry in experiment [11] and in experiment [8] was “inactive” throughout. Further, the Potency in the experiment with 7G8 was 631 nM (active); in the experiment with CP215, 3010 nM (active); with DFO2036 it was 2000 nM (active); with DIV14 it was 2390 nM (active); in the experiment with GB4 it was 1200 nM (active); in the experiment with W2 it was 849 nM (active).

Take `COc1c(O)cc(O)cc1O`: the Potency result in [12] is “inactive”.

`CC(=O)[C@]1(O)CCC2C3C=C(Cl)C4=CC(=O)C5CC5[C@@]4(C)C3CC[C@]21C` (some centres not stated): the Potency result (in [8]; in experiment [10]; with CP215; with DFO2036; in the experiment with DIV14; in the experiment on GB4) was “inactive” each time. The Potency entry in the experiment with W2 was “inactive”. Besides, the compound was classed as inactive in experiment [9].

As to `C/C1=C2N=C(/C=C3N=C(/C(C)=C4\[N-]C(C)(C5N=C1C(C)(CCC(=O)NCC(C)OP(=O)([O-])O[C@H]1C(O)C(n6cnc7cc(C)c(C)cc76)O[C@@H]1CO)C5CC(N)=O)C(C)(CC(N)=O)C4CCC(N)=O)C(C)(CC(N)=O)C\3CCC(N)=O)C(C)(C)C/2CCC(N)=O.[CH2-]C1OC(n2cnc3c(N)ncnc32)C(O)C1O.[Co]` (some centres not stated), the Potency entry (in [12]; with 7G8; in the experiment on CP215; with DFO2036; in the experiment with DIV14; with GB4) was “inactive” throughout. Further, the compound was classed as inactive in [9]. Moreover, the Potency in [10] is 14400 nM (active).

As for `C[C@]1(c2ccccc2)OC(C(=O)O)=CC1=O`, the Potency result (in experiment [6]; in [8]; in experiment [10]; in the experiment with 7G8; in the experiment on CP215; in the experiment with DIV14) was “inactive” throughout. Besides, the Potency entry with GB4 and with W2 was “inactive” each time. Also, the outcome in [13] and in [9] was inactive.
